Laboratory results from PubChem BioAssay.
For part of these data: Results with a measured potency or affinity are listed apart. Activity calls are given as the source filed them. Unless noted, how the calls were made is not given here. Residues, ends and D or L forms follow the SMILES beside them. *: point of attachment. Boc = CC(C)(C)OC(=O)*

Experiments:
[1] = antimalarial activity against Dd2 strain (AID 2302;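 active means growth inhibition above 50% at the single 2 µM test dose, taken to imply half-maximal potency below 2 µM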;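 further: 0% = DMSO untreated growth and 100% = chloroquine plus artemisinin killed control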); conditions: P. falciparum Dd2 in RBCs, LDH growth readout, 72 h; at 2 µM; active compounds read high
[2] = human hepatoma cell viability loss – ATP luminescence, cytotoxicity control for P. falciparum antimalarial project, primary screen (AID 2303;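 active means inhibition above 50%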;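 further: 0% = DMSO wells and 100% = digitonin-killed cells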); conditions: HepG2 viability, 24-48 h, at 10 µM, active compounds read high
[3] = target: L-lactate dehydrogenase (Plasmodium falciparum (isolate CDC / Honduras)) (UniProt Q27743); assay: PfLDH activity inhibition – cell lysate, 3D7 strain, counter-screen for P. falciparum growth inhibition project (AID 2304);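 further: 0% = vehicle and 100% = reference inhibitor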; conditions: P. falciparum 3D7 crude extract, LDH APAD/NBT absorbance; at 2 µM; active compounds read high
Chain of L-lactate dehydrogenase (Plasmodium falciparum (isolate CDC / Honduras)) (Q27743 whole entry, looked up): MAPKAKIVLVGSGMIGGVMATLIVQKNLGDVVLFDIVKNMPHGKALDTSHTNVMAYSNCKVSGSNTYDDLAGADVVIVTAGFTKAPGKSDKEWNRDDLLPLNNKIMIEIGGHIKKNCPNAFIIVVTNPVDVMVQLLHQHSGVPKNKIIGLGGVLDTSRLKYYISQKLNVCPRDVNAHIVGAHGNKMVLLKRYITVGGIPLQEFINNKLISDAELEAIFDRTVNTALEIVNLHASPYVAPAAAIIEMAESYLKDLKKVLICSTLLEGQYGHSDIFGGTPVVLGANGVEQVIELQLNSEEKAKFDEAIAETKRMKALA

[4] = inhibition of 3D7 malaria parasite growth – strain 3D7 (AID 2306);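 further: 0% = DMSO wells and 100% = chloroquine plus artemisinin control wells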; conditions: P. falciparum 3D7 erythrocytic growth, LDH absorbance, 72 h; at 2 µM; active compounds read high
[5] = target: Calcium-dependent protein kinase 1 (Plasmodium falciparum (isolate 3D7)) (UniProt P62344); assay: PfCDPK1 kinase inhibitors, biochemical, TCAMS library (AID 1159585; cut-off not given, nearly all actives have IC50 up to about 0.98 µM;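 further: inhibitors leave more ATP so luminescence rises with inhibition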); conditions: recombinant PfCDPK1, Kinase-Glo ATP depletion luminescence
Chain of Calcium-dependent protein kinase 1 (Plasmodium falciparum (isolate 3D7)) (P62344 whole entry, looked up): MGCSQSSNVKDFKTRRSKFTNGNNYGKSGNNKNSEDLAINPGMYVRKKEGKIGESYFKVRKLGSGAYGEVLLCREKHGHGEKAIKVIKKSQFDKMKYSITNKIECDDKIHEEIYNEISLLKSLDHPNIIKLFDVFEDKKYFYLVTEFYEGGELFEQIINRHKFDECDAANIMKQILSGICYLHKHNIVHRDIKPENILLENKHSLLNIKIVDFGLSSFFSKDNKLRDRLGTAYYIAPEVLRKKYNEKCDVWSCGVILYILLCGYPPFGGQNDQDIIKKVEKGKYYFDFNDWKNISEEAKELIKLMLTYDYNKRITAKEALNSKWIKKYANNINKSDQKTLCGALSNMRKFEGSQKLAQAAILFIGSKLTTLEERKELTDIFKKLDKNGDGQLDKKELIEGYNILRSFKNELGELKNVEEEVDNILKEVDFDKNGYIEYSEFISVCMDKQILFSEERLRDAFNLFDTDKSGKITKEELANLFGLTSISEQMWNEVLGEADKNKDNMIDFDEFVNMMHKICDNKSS

[6] = target: Plasmodium falciparum protein kinase 6 (PK6, PF3D7_1337100) (UniProt Q8IDW1); assay: PfPK6 kinase inhibitors, biochemical, TCAMS library (AID 1159586); conditions: recombinant PfPK6, Kinase-Glo ATP depletion luminescence
Chain of Plasmodium falciparum protein kinase 6 (PK6, PF3D7_1337100) (Q8IDW1 1-305): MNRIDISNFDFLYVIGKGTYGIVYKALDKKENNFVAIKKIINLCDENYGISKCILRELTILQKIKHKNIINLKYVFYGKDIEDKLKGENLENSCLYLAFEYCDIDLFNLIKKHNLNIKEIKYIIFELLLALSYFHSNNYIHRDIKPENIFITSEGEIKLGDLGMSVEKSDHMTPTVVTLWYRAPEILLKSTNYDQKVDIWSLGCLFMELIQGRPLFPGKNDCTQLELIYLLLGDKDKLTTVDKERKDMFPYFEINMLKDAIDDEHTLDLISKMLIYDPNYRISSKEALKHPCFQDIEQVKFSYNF

[7] = target: Protein kinase 7 (PK7), Plasmodium falciparum 3D7 (PF3D7_0213400) (UniProt Q7YTF7); assay: inhibition of Plasmodium PK7 catalytic activity – biochemical, TCAMS antimalarial set, Kinase-Glo luminescence (AID 1159587); conditions: recombinant PfPK7, Kinase-Glo ATP depletion luminescence
Chain of Protein kinase 7 (PK7), Plasmodium falciparum 3D7 (PF3D7_0213400) (Q7YTF7 1-343): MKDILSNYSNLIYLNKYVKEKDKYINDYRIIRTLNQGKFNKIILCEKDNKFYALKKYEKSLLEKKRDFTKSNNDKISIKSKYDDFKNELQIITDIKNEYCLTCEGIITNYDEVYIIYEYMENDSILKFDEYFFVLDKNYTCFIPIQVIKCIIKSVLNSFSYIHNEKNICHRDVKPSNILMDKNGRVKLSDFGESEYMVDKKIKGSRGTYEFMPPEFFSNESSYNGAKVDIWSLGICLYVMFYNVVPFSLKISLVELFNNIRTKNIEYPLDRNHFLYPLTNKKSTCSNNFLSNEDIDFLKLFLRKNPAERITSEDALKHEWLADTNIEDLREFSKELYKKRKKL

[8] = target: Calcium-dependent protein kinase 4 (Plasmodium falciparum (isolate 3D7)) (UniProt Q8IBS5); assay: PfCDPK4 kinase inhibitors, biochemical, TCAMS library (AID 1159588; cut-off not given, nearly all actives have IC50 up to about 0.91 µM); conditions: recombinant PfCDPK4, Kinase-Glo ATP depletion luminescence
Chain of Calcium-dependent protein kinase 4 (Plasmodium falciparum (isolate 3D7)) (Q8IBS5 whole entry, looked up): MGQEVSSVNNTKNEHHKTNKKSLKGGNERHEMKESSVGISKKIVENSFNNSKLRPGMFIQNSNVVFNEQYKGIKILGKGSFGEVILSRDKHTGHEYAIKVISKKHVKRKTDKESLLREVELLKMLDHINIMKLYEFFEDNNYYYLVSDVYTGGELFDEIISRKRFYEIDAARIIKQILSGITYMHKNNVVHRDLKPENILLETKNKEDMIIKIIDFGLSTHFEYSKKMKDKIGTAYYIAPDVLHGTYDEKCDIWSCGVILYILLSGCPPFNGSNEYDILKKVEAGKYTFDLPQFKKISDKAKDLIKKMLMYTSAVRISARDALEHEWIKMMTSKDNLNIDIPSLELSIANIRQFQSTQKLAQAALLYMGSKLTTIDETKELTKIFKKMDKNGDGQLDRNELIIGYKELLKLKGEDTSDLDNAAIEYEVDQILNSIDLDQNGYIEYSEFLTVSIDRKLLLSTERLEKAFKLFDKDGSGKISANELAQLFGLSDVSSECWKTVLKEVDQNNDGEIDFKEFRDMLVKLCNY

CN(C)CCOc1ccc(NC(=O)NC(C)(C)c2nc(-c3ccc(Cl)c(O)c3)c(-c3ccncc3)[nH]2)cc1
inactive: inhibition [2] 22% | inhibition [3] 5% | outcome [5] | outcome [6] | outcome [7] | outcome [8]
active: growth inhibition [1] 98% | growth inhibition [4] 98%

COc1ccc(C=NNc2c3ccccc3nc3ccccc23)c2ccccc12
inactive: growth inhibition [1] 23% | inhibition [2] 9% | inhibition [3] 2% | outcome [5] | outcome [6] | outcome [7] | outcome [8]
active: growth inhibition [4] 82%

CCCN1CCN(CC(O)CNC(=O)Nc2ccc(Br)cc2)CC1 (configuration not stated)
inactive: inhibition [2] 10% | inhibition [3] 0% | outcome [5] | outcome [6] | outcome [7] | outcome [8]
active: growth inhibition [1] 100% | growth inhibition [4] 101%

COc1ccccc1CCCON1C(N)=NC(N)=NC1(C)C
active: growth inhibition [1] 92% | inhibition [2] 68% | growth inhibition [4] 95%
inactive: inhibition [3] -1% | outcome [5] | outcome [6] | outcome [7] | outcome [8]

O=C(Nc1ccc(C(F)(F)F)cc1)NC1CCN(c2ccnc3ccccc23)CC1
inactive: inhibition [2] 46% | inhibition [3] -2% | outcome [5] | outcome [6] | outcome [7] | outcome [8]
active: growth inhibition [1] 62% | growth inhibition [4] 103%

Cc1[nH]c(C)c([N+](=O)[O-])c(=O)c1-c1ccc(Oc2ccc(OC(F)(F)F)cc2)cc1
inactive: inhibition [2] -2% | inhibition [3] -2% | outcome [5] | outcome [6] | outcome [7] | outcome [8]
active: growth inhibition [1] 97% | growth inhibition [4] 97%

Cc1ccc(CON2C(N)=NC(N)=NC2(C)C)cc1C
inactive: inhibition [3] -9% | outcome [5] | outcome [6] | outcome [7] | outcome [8]
active: growth inhibition [1] 88% | inhibition [2] 64% | growth inhibition [4] 92%

CNC(=O)c1cc(F)c(F)cc1Nc1nc(Nc2cccc(CS(C)(=O)=O)c2)ncc1Cl
inactive: inhibition [3] 3% | outcome [5] | outcome [6] | outcome [7] | outcome [8]
active: growth inhibition [1] 90% | inhibition [2] 52% | growth inhibition [4] 91%

O=C(NC1CC1)c1ccc2cc(C(=O)N3Cc4ccccc4C(c4ccccc4)C3)ccc2c1 (configuration not stated)
inactive: inhibition [2] -2% | inhibition [3] 1% | outcome [5] | outcome [6] | outcome [7] | outcome [8]
active: growth inhibition [1] 64% | growth inhibition [4] 97%

C=CCNC(CCCCC)c1ccc(OCCOc2ccc(C(CCCCC)NCC=C)cc2)cc1 (configuration not stated)
active: inhibition [2] 100% | growth inhibition [4] 88%
inactive: growth inhibition [1] 48% | inhibition [3] -6% | outcome [5] | outcome [6] | outcome [7] | outcome [8]

O=C(NCC1CCCCC1)c1cc(=O)c2ccccc2o1
inactive: inhibition [2] -1% | inhibition [3] -2% | outcome [5] | outcome [6] | outcome [7] | outcome [8]
active: growth inhibition [1] 77% | growth inhibition [4] 98%

COc1ccc(Cl)cc1N1CCN(CCCNC(=O)c2ccc(-c3nc4cc(Cl)c(F)cc4[nH]3)cc2)CC1
active: growth inhibition [1] 98% | growth inhibition [4] 101%
inactive: inhibition [2] 3% | inhibition [3] 6% | outcome [5] | outcome [6] | outcome [7] | outcome [8]

c1ccc2c(CNCCCCCCNCc3c(OCC4CC4)ccc4ccccc34)c(OCC3CC3)ccc2c1
inactive: inhibition [3] -8% | outcome [5] | outcome [6] | outcome [7] | outcome [8]
active: growth inhibition [1] 97% | inhibition [2] 100% | growth inhibition [4] 93%

Cc1cc(F)ccc1Nc1nc(N(C)c2ccccc2)c2cccc(OCCO)c2n1
inactive: inhibition [2] 34% | inhibition [3] 0% | outcome [5] | outcome [6] | outcome [7] | outcome [8]
active: growth inhibition [1] 94% | growth inhibition [4] 95%

CCOc1cc(C(=O)NCCCN2CCN(c3cccc(Cl)c3)CC2)ccc1-c1nc2cc(Cl)c(F)cc2[nH]1
active: growth inhibition [4] 96%
inactive: growth inhibition [1] 19% | inhibition [2] 16% | inhibition [3] 7% | outcome [5] | outcome [6] | outcome [7] | outcome [8]

Cc1cccc2[nH]c(-c3ccc(-c4ccc(NC(=O)C(C)CN5CCN(C)CC5)cc4)s3)nc12 (configuration not stated)
active: growth inhibition [1] 99% | growth inhibition [4] 101%
inactive: inhibition [2] 17% | inhibition [3] -2% | outcome [5] | outcome [6] | outcome [7] | outcome [8]

CCCCCCCN1CCC(CCNc2ccnc3ccc(OC)cc23)CC1
inactive: inhibition [2] 5% | inhibition [3] -2% | outcome [5] | outcome [6] | outcome [7] | outcome [8]
active: growth inhibition [1] 86% | growth inhibition [4] 84%

Cc1nc(-c2cccc3c(NC(=O)Nc4ccc5nccc(N6CCN(C)CC6)c5c4)cccc23)no1
active: growth inhibition [1] 84% | growth inhibition [4] 100%
inactive: inhibition [2] -4% | inhibition [3] -2% | outcome [5] | outcome [6] | outcome [7] | outcome [8]

NC(=NCCCCCCCCN=C(N)Nc1ccc(Cl)cc1)Nc1ccc(Cl)cc1
inactive: inhibition [2] 10% | inhibition [3] -5% | outcome [5] | outcome [6] | outcome [7] | outcome [8]
active: growth inhibition [1] 89% | growth inhibition [4] 93%

COc1ccc2ncc(C)c(CCN3CCC(NCc4ccc5c(n4)NC(=O)CS5)CC3)c2c1
inactive: inhibition [2] 14% | inhibition [3] -4% | outcome [5] | outcome [6] | outcome [7] | outcome [8]
active: growth inhibition [1] 53% | growth inhibition [4] 100%

Cc1[nH]c(C)c(-c2ccc(C#Cc3ccc(F)cc3F)cc2)c(=O)c1Br
inactive: inhibition [2] 11% | inhibition [3] -1% | outcome [5] | outcome [6] | outcome [7] | outcome [8]
active: growth inhibition [1] 98% | growth inhibition [4] 97%

N#Cc1ccc(N[C@@H](CC2CCCCC2)C(=O)NCc2cc(F)c(F)cc2F)c2ccccc12
active: growth inhibition [4] 94%
inactive: growth inhibition [1] 39% | inhibition [2] 12% | inhibition [3] -3% | outcome [5] | outcome [6] | outcome [7] | outcome [8]

Cc1c(N)ccc2[nH]c(-c3ccc(N)cc3)nc12
inactive: growth inhibition [1] 40% | inhibition [2] 0% | inhibition [3] 0% | outcome [5] | outcome [6] | outcome [7] | outcome [8]
active: growth inhibition [4] 97%

CN1CCC(Oc2ccc(Nc3nccc(NCC(O)c4ccccc4)n3)cc2Cl)CC1 (configuration not stated)
active: growth inhibition [1] 99% | growth inhibition [4] 102%
inactive: inhibition [2] 46% | inhibition [3] 0% | outcome [5] | outcome [6] | outcome [7] | outcome [8]

Cn1c(N)c(C(=O)CSc2nnc(-c3cccs3)n2Cc2ccccc2)c(=O)n(C)c1=O
active: growth inhibition [1] 68% | growth inhibition [4] 85%
inactive: inhibition [2] -13% | inhibition [3] -3% | outcome [5] | outcome [6] | outcome [7] | outcome [8]

Cc1cc(NCC(c2ccccc2)c2ccccc2)nc(NCC2CCCCC2)n1
inactive: inhibition [2] 12% | inhibition [3] 3% | outcome [5] | outcome [6] | outcome [7] | outcome [8]
active: growth inhibition [1] 93% | growth inhibition [4] 100%

COC(=O)CC[C@H](NC(=O)[C@H](C)NC(=O)OC(C)(C)C)C(=O)OC (Boc-Ala-Glu(OMe)-OMe)
active: growth inhibition [4] 95%
inactive: growth inhibition [1] 0% | inhibition [2] 12% | inhibition [3] -2% | outcome [5] | outcome [6] | outcome [7] | outcome [8]

OC(CNc1cccc(Cl)c1)Cn1c2ccc(Cl)cc2c2cc(Cl)ccc21 (configuration not stated)
inactive: growth inhibition [1] 33% | inhibition [2] 8% | inhibition [3] 6% | outcome [5] | outcome [6] | outcome [7] | outcome [8]
active: growth inhibition [4] 95%

CC(C)C[C@H](NC(=O)c1ccc(OCCN2CCOCC2)cc1)C(=O)N[C@H](/C=N/N1CCN(C)C1=O)CCc1ccccc1
inactive: inhibition [2] 3% | inhibition [3] 3% | outcome [5] | outcome [6] | outcome [7] | outcome [8]
active: growth inhibition [1] 65% | growth inhibition [4] 90%

O=C(O)C[C@H](NC(=O)c1cc(-c2ccc3c(c2)OCO3)no1)C(=O)O (tested in a mixture with another compound)
active: growth inhibition [4] 98%
inactive: growth inhibition [1] -3% | inhibition [2] -4% | inhibition [3] -2% | outcome [5] | outcome [6] | outcome [7] | outcome [8]

O=C(Nc1cc(Cl)cc(Cl)c1)Nc1ccnc2ccccc12
active: growth inhibition [1] 65% | growth inhibition [4] 96%
inactive: inhibition [2] 15% | inhibition [3] -2% | outcome [5] | outcome [6] | outcome [7] | outcome [8]

Cc1cccc2[nH]c(-c3cccc(-c4cccc(C(=O)NCCc5cn(C)cn5)c4)c3)nc12
inactive: inhibition [2] 12% | inhibition [3] 8% | outcome [5] | outcome [6] | outcome [7] | outcome [8]
active: growth inhibition [1] 78% | growth inhibition [4] 101%

Fc1ccc2nc(-c3ccc(-c4ccc(CN5CCCCC5)cc4)s3)[nH]c2c1
inactive: inhibition [2] 42% | inhibition [3] -2% | outcome [5] | outcome [6] | outcome [7] | outcome [8]
active: growth inhibition [1] 100% | growth inhibition [4] 92%

O=C(NC1CCN(c2ccnc3cc(Cl)ccc23)C1)c1cccc(F)c1 (configuration not stated)
inactive: inhibition [2] 30% | inhibition [3] 1% | outcome [5] | outcome [6] | outcome [7] | outcome [8]
active: growth inhibition [1] 98% | growth inhibition [4] 95%

CC(C)CCNCc1ccc(OCc2cccc(C(=O)Nc3ccccc3)c2)c(I)c1
active: growth inhibition [1] 59% | growth inhibition [4] 100%
inactive: inhibition [2] 25% | inhibition [3] 0% | outcome [5] | outcome [6] | outcome [7] | outcome [8]

COc1ccc(-c2nc(NC(=O)CS(=O)(=O)c3ccc(F)cc3)sc2C)cc1
active: growth inhibition [1] 99% | growth inhibition [4] 100%
inactive: inhibition [2] 20% | inhibition [3] -3% | outcome [5] | outcome [6] | outcome [7] | outcome [8]

CCNc1cc(C(=O)N[C@@H](Cc2ccccc2)[C@H](O)CNCCC(C)(C)C)c(F)c(N2CCCCS2(=O)=O)c1
inactive: inhibition [2] 2% | inhibition [3] 2% | outcome [5] | outcome [6] | outcome [7] | outcome [8]
active: growth inhibition [1] 93% | growth inhibition [4] 98%

O=C(Nc1ccc([N+](=O)[O-])cc1O)Nc1ccccc1Oc1ccccc1
active: growth inhibition [4] 92%
inactive: growth inhibition [1] 1% | inhibition [2] 45% | inhibition [3] -8% | outcome [5] | outcome [6] | outcome [7] | outcome [8]

O=C(Nc1ccc(S(=O)(=O)N2CCCCCC2)cc1)c1cc(-c2ccccc2O)n[nH]1
inactive: inhibition [2] 16% | inhibition [3] 6% | outcome [5] | outcome [6] | outcome [7] | outcome [8]
active: growth inhibition [1] 76% | growth inhibition [4] 100%
